FMDV antiviral: blocks foot and mouth disease virus; FMDV antiviral cell-based qHTS; Potency, µM (titrated, usually from 57.9 µM), hits mostly inhibitors; hit rate 1.2% among 410,000; calls by dose curve; tested in HEK293T cells; note: read-out not given here; nearly all actives have a fitted effect of over 45% in size
SARS PLpro yeast: blocks SARS-CoV papain-like protease in a yeast assay; hit rate 0.19% among 330,000; S. cerevisiae expressing SARS-CoV PLpro, growth rescue; Potency, µM (highest dose often 32.9 µM), usual class: activators; calls by dose curve; note: nearly all actives have a fitted effect of over 55% in size
HCV inhibitor: inhibitors of hepatitis C virus infection; Huh7.5.1 HCVcc-Cre infection, luciferase reporter, 44 h; Potency, µM (top dose mostly 41.8 µM), hits mostly inhibitors; hit rate 3.4% among 340,000; active = well fitted inhibition curve with a large enough effect; inconclusive = small, poorly fitted or top-dose-only effect, or another doubt; inactive = no such curve, though single readings can be large or run the other way
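Reporter virus HCVcc-Cre (~0.5 moi) infects cells exposed to compound; seeding density 1,000 cells/well with 4 h settling beforehand. Luminescence, 15 sec read, taken 44 h post-infection following a 15 min RT substrate incubation.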
LASV entry inh: inhibitors of Lassa virus binding or cell entry; Lassa virus pseudotype entry inhibition, cell reporter; Potency, µM (top dose mostly 37.9 µM), hits mostly inhibitors; hit rate 1.2% among 300,000; calls by dose curve; tested in HEK293 cells; note: nearly all actives have a fitted effect of over 50% in size
HCMV antiviral: human cytomegalovirus inhibition. AID 1259415. hit rate 4.5% among 410,000. HFF cells, HCMV-luciferase reporter, 72 h; active compounds read low. activity change, negative = inhibition, % at 57.5 µM; in the data active = activity change below about -60%; inconclusive = no clear call, values can overlap the other calls; inactive = above about -39%
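Compounds were evaluated in HFFs infected with an HCMV luciferase reporter virus (MOI 1 PFU/cell). Luciferase in lysates collected 72 h post infection served as the replication measure.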
Marburg entry inh: inhibitors of Marburg virus binding or cell entry | Marburg virus pseudotyped entry inhibition, cell reporter | Potency, µM (titrated, usually from 37.8 µM), most hits filed as inhibitors | hit rate 1.8% among 300,000 | AID 540276; calls by dose curve; tested in HEK293 cells
Hits are given with their value; - = inactive; ? = inconclusive; . = no result given; ! = not active in a repeat. Compounds with a hit are over-represented: about 8% of the library has one in this group of screens.

SMILES | FMDV antiviral | SARS PLpro yeast | HCV inhibitor | LASV entry inh | HCMV antiviral | Marburg entry inh
COCCCNC(=O)CN1C(=O)c2c(c3ccccc3n2C)C1c1ccc(OC)cc1 (centres undefined) | - | . | . | - | ? | .
CCCN(CCC)CCCNC(=O)c1cn(CC)c2ccc(S(=O)(=O)N3CCc4ccccc4C3)cc2c1=O | - | - | ? | ? | -82.0! | ?
O=C(Nc1cccc(O)c1)c1cc(-c2ccccc2Cl)on1 | 11µM | - | - | 5µM | - | 7.1µM
Cc1ccn2c(=O)cc(CSc3nnc(C)s3)nc2c1 | - | . | . | ? | - | .
C=CCn1c(=S)[nH]c2ccc(Br)cc2c1=O | - | - | - | - | -60.7 | -
CCC(=O)NC(c1cc(Cl)c2cccnc2c1O)C(C)C (centres undefined) | - | - | . | . | -96 | .
Cc1ccccc1Cn1c(=O)n(Cc2ccc(Cl)cc2)c(=O)c2cccnc21 | - | . | . | . | - | -
O=C1NC(=O)N(c2ccccc2)C(=O)/C1=C/c1ccoc1 | ? | - | - | - | - | -
Cc1cc(N/N=C/c2ccc(O)cc2O)nc(-c2ccccc2O)n1 | - | - | ? | ? | . | ?
Cc1nn(C)c(C)c1/C=N/NC(=O)C(C)(C)Oc1ccc(Cl)cc1 | - | - | - | - | - | -
Cc1cc(N/N=C/c2cccc(Cl)c2)nc(-n2nc(C)cc2C)n1 | - | - | 18µM | ? | -87 | ?
Cc1cc(C(=O)CSc2nnc(-c3cccc(F)c3)n2N)c(C)n1Cc1ccc2c(c1)OCO2 | ? | - | 12.6µM | - | -83.5 | ?
O=C(Nc1cccc(O)c1)c1cc(-c2ccc3c(c2)OCO3)on1 | 11µM | - | - | ? | - | ?
CCCCN(CCCNC(=O)c1cc(Nc2cccc(SC)c2)nc2ccccc12)Cc1ccccc1 | - | . | . | ? | -99 | -
Cc1ccsc1C(=O)NCCC(c1ccccc1)c1ccccc1 | - | - | - | ? | - | 13µM
C1=C(c2c[nH]c3ccccc23)CCN(Cc2ccccc2)C1 | - | - | ? | . | -97 | .
COc1ccc(/C=N/Nc2cc(C)nc(-n3nc(C)cc3C)n2)cc1 | 32µM | ? | ? | ? | -99 | 16µM
O=C(c1ccco1)N1CCc2[nH]nc(-c3ccc(Cl)cc3)c2C1 | ? | - | 11.2µM | ? | - | -
COc1ccc(Cn2c(O)c(/C=N/NC(=O)c3ccncc3)c(=O)[nH]c2=O)cc1 | - | - | - | - | - | -
Cc1cccc(NC(=O)COC(=O)C2C3CC4OC(=O)C2C4C3)c1C (centres undefined) | - | - | - | - | - | -
COc1ccc(CN2CCC(C(=O)c3ccc(Cl)cc3)CC2)cc1 | - | - | 11µM | . | - | .
c1ccc(CN2CCN(Cc3c[nH]c4ccccc34)CC2)cc1 | - | - | - | - | - | ?
CCOC(=O)c1c(C)oc2nc(C)nc(NCC3CCN(Cc4ccccc4C)CC3)c12 | - | . | . | - | -104 | .
c1ccc(-c2ccccc2OCCCN2CCCC2)cc1 | - | - | - | ? | - | 5.6µM
CCCCN(CC)CCCNC(=O)c1cn(CC)c2ccc(S(=O)(=O)N3CCc4ccccc4C3)cc2c1=O | - | - | ? | ? | -60.0! | ?
SMILES | FMDV antiviral | SARS PLpro yeast | HCV inhibitor | LASV entry inh | HCMV antiviral | Marburg entry inh
CCC1CCCCN1C(=O)CSc1nc(N)cc(N)n1 (centres undefined) | - | - | - | . | -65.2 | .
COc1ccccc1OCC(=O)Nc1c(C(=O)c2ccc(F)cc2)oc2ccccc12 | - | . | . | - | - | ?
COCCNC(=O)c1cccc(NC(=O)C2=C(C)OCCS2)c1 | - | - | - | - | - | -
CSc1cccc(Nc2cc(C(=O)NCCc3ccc(Cl)cc3)c3ccccc3n2)c1 | - | . | . | - | -102 | ?
N[C@H]1CC[C@@]23CCCN2C(=O)CCC[C@H]3[C@H]1Cc1ccccc1 | . | . | . | . | - | .
Cc1cc2c(n1-c1ccc(C(=O)NCc3cccc(Br)c3)cc1)CCC(C)C2 (centres undefined) | - | . | . | ? | ? | .
COc1cc(NC(=O)C2=C(C)OCCS2)c(Cl)cc1C(=O)NCCN(C)C | - | - | ? | - | - | 10µM
CC(C)Oc1cccc(C(=O)C2CCCN(Cc3ccc4nonc4c3)C2)c1 (centres undefined) | - | - | ? | ? | - | ?
NC(=O)C1CCN(C(=O)C2(NC(=O)Nc3cccc(F)c3)CCCCC2)CC1 | - | - | - | ? | - | -
COc1ccc(-n2c(-c3ccco3)nc3c(cnn3-c3ccccc3Cl)c2=O)cc1 | ? | . | . | ? | ? | -
Oc1ccc(-c2nc3ccccc3s2)cc1 | - | - | - | . | - | .
Nc1ccc(-c2nc3ccc(N)cc3s2)cc1 | - | - | ? | ? | - | 11µM
CCc1cccc(C)c1NS(=O)(=O)c1cc2[nH]c(=O)c(=O)[nH]c2cc1C | - | . | . | - | - | .
CC[C@H](C)[C@@H](NC(=O)O[C@H]1C(=O)c2ccc(OC)cc2O[C@@H]1c1ccc2c(c1)OCO2)C(=O)OC | . | . | . | . | . | -
CC1(c2nnc(-c3cccc(Cl)c3)o2)CC(c2cccc([N+](=O)[O-])c2)=NO1 (centres undefined) | - | - | 7.9µM | . | - | .
CCOC(=O)c1ccc(N=Nc2c(C)[nH]n(-c3ccccc3)c2=O)cc1 | - | - | - | . | - | .
CC1CCN(c2nn3c(=O)c(C(=O)NCCc4ccccc4)cnc3s2)CC1 | - | . | . | ? | - | .
COc1cc(CCNC(=O)c2ccccc2NC(=O)C2=C(C)OCCS2)cc(OC)c1OC | ? | - | - | . | - | .
CC(C)NC(=O)c1cn([C@H]2CC[C@@H](NC(=O)/C=C/c3cccs3)CC2)nn1 | - | . | . | . | . | .
CC(=O)c1cccc(NC(=O)c2cc(-c3ccc4c(c3)OCCO4)on2)c1 | - | . | . | - | - | -
CC1(c2nnc(-c3ccccc3)o2)CC(c2ccc([N+](=O)[O-])cc2)=NO1 (centres undefined) | - | . | ? | . | -68 | .
CCCCN(C(=O)c1ccc(Cl)cc1)C1CC2CCC(C1)N2C (centres undefined) | - | - | 11.2µM | ? | - | ?
COc1ccc(C(C#N)c2ccc(Cl)nn2)cc1 (centres undefined) | - | - | - | - | - | -
Cc1ccc(C)c(NC(=S)NCCc2c[nH]c3ccccc23)c1 | - | - | ? | ? | -78 | ?
Cc1ccc(C)c(CSCc2nc3ccccc3[nH]2)c1 | ? | - | ? | . | -73 | .
SMILES | FMDV antiviral | SARS PLpro yeast | HCV inhibitor | LASV entry inh | HCMV antiviral | Marburg entry inh
C=CS(=O)(=O)c1ccc(Oc2ccc(S(=O)(=O)C=C)cc2)cc1 | 4µM | - | ? | 6.5µM | -102 | ?
CCCCNc1nc(Oc2ccc(=O)n(C)n2)nc(N2CCOCC2)n1 | - | . | . | - | - | -
O=C(c1cc2cc(Cl)ccc2[nH]1)N1CCc2ccccc2C1 | - | - | ? | . | - | .
COc1ccc(-n2c(-c3ccco3)nc3c(cnn3-c3ccc(C)cc3)c2=O)cc1 | 40µM! | - | ? | ? | - | -
CN1CC=C(c2c[nH]c3ccccc23)CC1 | - | - | 6.3µM | . | - | .
COc1ccc(-n2c(-c3ccco3)nc3c(cnn3-c3ccccc3C)c2=O)cc1 | ? | - | - | ? | ? | ?
